Experimental data taken from ChEMBL document CHEMBL1961873, “Compounds: GSK PKIS; Assays: Nanosyn kinase panel” (2012).
Values joined by “and” are separate entries in the source; they are usually repeats but may differ in a detail not shown here. Identical values can stand only once.

Columns and labels:
[1] = biological target: Fibroblast growth factor receptor 4 (Homo sapiens) (UniProt P22455); details: at 1 µM;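 also: reported figure is the averaged percent inhibition of FGFR4, from the GSK PKIS kinase screening panel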
[2] = biological target: Tyrosine-protein kinase Fgr (Homo sapiens) (UniProt P09769); details: at 0.1 µM
[3] = biological target: Tyrosine-protein kinase Fgr (Homo sapiens) (UniProt P09769); details: at 1 µM
[4] = biological target: Vascular endothelial growth factor receptor 1 (Homo sapiens) (UniProt P17948); details: at 0.1 µM
[5] = biological target: Vascular endothelial growth factor receptor 1 (Homo sapiens) (UniProt P17948); details: at 1 µM
[6] = biological target: Receptor-type tyrosine-protein kinase FLT3 (Homo sapiens) (UniProt P36888); details: at 0.1 µM
[7] = biological target: Receptor-type tyrosine-protein kinase FLT3 (Homo sapiens) (UniProt P36888); details: at 1 µM
[8] = tested on: T1, Receptor-type tyrosine-protein kinase FLT3 (Homo sapiens), P36888 [D835Y]; details: at 0.1 µM
T1 sequence (whole entry): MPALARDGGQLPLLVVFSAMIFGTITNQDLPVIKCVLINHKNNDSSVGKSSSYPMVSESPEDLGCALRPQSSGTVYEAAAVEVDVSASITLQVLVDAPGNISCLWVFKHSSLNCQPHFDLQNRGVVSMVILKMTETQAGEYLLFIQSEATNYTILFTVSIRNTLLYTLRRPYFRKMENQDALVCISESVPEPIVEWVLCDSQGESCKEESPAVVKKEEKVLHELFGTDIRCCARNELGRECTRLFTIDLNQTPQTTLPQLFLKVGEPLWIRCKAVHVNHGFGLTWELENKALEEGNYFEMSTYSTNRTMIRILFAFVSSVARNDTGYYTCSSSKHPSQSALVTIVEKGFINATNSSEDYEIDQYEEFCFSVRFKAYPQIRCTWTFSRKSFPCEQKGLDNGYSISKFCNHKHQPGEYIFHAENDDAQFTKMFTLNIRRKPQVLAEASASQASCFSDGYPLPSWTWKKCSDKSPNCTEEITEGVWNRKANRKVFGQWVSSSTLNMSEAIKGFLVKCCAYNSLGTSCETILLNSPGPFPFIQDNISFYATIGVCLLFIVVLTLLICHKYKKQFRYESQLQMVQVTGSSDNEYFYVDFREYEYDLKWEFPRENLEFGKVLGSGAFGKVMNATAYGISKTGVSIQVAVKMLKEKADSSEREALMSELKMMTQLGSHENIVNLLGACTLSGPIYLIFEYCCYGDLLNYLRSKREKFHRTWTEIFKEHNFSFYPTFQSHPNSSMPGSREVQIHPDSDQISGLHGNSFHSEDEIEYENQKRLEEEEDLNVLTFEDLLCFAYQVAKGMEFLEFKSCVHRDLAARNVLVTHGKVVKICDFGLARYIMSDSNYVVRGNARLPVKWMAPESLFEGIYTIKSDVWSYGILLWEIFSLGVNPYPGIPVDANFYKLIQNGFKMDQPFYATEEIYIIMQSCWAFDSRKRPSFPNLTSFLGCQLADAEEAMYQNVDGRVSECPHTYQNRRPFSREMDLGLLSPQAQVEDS

[9] = biological target: Non-receptor tyrosine-protein kinase TYK2 (Homo sapiens) (UniProt P29597); details: at 1 µM;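 also: values are mean percent inhibition of TYK2 kinase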
[10] = biological target: T2, Tyrosine-protein kinase receptor TYRO3 (Homo sapiens) (UniProt Q06418); details: at 0.1 µM
T2 sequence (whole entry): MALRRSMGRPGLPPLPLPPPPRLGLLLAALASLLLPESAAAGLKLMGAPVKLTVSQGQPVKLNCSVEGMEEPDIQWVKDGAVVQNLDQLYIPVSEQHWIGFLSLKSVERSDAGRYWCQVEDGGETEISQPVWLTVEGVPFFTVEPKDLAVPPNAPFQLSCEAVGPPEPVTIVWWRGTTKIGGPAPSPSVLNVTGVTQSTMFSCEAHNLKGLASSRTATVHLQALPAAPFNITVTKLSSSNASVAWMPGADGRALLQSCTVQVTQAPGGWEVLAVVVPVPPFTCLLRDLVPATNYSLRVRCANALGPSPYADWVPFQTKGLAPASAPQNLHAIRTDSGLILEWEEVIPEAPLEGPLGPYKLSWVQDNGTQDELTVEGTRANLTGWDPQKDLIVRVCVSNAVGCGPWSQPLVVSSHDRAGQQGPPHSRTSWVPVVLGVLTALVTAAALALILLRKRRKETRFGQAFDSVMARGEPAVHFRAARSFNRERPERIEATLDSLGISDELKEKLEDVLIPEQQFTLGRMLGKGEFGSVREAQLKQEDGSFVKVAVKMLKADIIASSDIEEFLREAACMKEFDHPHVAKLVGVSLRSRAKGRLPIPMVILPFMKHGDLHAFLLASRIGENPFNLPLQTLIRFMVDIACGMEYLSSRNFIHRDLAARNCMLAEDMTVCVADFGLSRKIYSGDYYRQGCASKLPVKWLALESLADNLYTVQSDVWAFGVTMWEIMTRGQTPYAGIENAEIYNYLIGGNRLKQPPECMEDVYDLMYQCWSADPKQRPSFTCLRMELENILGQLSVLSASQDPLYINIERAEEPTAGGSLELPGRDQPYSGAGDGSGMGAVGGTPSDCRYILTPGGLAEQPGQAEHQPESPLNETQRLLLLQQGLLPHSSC

[11] = biological target: T2, Tyrosine-protein kinase receptor TYRO3 (Homo sapiens); details: at 1 µM
[12] = biological target: Tyrosine-protein kinase Yes (Homo sapiens) (UniProt P07947); details: at 0.1 µM
[13] = biological target: Tyrosine-protein kinase Yes (Homo sapiens) (UniProt P07947); details: at 1 µM
[14] = biological target: T3, Tyrosine-protein kinase ZAP-70 (Homo sapiens) (UniProt P43403); details: at 0.1 µM
T3 sequence (whole entry): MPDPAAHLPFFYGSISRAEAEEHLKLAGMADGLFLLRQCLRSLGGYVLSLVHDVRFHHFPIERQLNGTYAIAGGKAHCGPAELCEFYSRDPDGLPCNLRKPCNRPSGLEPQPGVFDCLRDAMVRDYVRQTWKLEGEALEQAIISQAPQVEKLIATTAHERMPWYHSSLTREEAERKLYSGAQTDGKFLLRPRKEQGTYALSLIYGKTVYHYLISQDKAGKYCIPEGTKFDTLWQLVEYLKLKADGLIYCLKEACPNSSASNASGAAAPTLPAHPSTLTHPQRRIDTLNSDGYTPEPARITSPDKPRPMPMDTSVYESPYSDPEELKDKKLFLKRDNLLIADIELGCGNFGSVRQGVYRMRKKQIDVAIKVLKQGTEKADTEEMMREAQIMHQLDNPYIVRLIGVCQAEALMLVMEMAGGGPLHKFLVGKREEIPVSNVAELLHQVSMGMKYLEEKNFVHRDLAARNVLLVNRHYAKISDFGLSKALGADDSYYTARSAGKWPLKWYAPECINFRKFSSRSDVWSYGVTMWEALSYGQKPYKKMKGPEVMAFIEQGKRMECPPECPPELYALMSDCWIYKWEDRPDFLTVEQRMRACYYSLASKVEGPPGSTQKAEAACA

[15] = biological target: T3, Tyrosine-protein kinase ZAP-70 (Homo sapiens); details: at 1 µM
[16] = biological target: Serine/threonine-protein kinase B-raf (Homo sapiens) (UniProt P15056); details: at 0.1 µM
[17] = biological target: Serine/threonine-protein kinase B-raf (Homo sapiens) (UniProt P15056); details: at 1 µM
[18] = tested on: Serine/threonine-protein kinase B-raf (Homo sapiens), P15056 [V600E]; details: at 0.1 µM
[19] = tested on: Serine/threonine-protein kinase B-raf (Homo sapiens), P15056 [V600E]; details: at 1 µM
[20] = biological target: RAF proto-oncogene serine/threonine-protein kinase (Homo sapiens) (UniProt P04049); details: at 0.1 µM;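 also: values are mean CRAF kinase inhibition from profiling of the GSK Published Kinase Inhibitor Set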

Sequence of Vascular endothelial growth factor receptor 1 (Homo sapiens) (P17948 whole entry): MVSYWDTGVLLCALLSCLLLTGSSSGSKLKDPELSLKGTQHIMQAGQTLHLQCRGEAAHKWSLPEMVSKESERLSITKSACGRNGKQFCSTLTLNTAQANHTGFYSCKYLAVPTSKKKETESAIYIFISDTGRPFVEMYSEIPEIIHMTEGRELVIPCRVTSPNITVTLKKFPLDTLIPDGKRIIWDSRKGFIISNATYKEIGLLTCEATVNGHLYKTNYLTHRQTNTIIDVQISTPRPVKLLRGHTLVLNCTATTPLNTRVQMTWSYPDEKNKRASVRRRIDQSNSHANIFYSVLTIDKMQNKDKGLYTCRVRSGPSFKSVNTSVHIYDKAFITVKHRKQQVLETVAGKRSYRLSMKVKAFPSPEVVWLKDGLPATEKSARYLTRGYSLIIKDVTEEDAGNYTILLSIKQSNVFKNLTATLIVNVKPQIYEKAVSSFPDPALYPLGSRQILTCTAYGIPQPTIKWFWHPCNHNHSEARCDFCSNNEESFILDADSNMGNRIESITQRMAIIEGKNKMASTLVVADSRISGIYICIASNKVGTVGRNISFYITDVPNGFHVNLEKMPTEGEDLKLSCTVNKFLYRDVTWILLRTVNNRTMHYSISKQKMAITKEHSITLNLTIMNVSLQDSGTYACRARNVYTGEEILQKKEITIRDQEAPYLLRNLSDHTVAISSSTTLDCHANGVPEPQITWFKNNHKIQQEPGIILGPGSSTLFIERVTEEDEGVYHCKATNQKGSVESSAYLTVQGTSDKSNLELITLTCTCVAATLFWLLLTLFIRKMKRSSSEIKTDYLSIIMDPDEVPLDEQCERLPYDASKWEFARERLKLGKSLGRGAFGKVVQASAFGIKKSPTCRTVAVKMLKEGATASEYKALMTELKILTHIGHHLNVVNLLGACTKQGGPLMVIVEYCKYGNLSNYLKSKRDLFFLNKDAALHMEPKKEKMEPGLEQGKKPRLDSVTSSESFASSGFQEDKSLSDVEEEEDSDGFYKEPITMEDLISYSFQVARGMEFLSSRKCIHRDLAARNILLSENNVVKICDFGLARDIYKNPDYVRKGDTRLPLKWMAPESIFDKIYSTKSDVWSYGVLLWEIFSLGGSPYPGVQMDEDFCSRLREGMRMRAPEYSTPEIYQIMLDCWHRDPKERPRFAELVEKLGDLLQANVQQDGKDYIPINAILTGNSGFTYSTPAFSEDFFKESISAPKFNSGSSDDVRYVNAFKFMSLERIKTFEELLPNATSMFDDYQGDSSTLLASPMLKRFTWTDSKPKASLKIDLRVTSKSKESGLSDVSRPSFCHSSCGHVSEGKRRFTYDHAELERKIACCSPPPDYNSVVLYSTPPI
Sequence of Serine/threonine-protein kinase B-raf (Homo sapiens) (P15056 whole entry): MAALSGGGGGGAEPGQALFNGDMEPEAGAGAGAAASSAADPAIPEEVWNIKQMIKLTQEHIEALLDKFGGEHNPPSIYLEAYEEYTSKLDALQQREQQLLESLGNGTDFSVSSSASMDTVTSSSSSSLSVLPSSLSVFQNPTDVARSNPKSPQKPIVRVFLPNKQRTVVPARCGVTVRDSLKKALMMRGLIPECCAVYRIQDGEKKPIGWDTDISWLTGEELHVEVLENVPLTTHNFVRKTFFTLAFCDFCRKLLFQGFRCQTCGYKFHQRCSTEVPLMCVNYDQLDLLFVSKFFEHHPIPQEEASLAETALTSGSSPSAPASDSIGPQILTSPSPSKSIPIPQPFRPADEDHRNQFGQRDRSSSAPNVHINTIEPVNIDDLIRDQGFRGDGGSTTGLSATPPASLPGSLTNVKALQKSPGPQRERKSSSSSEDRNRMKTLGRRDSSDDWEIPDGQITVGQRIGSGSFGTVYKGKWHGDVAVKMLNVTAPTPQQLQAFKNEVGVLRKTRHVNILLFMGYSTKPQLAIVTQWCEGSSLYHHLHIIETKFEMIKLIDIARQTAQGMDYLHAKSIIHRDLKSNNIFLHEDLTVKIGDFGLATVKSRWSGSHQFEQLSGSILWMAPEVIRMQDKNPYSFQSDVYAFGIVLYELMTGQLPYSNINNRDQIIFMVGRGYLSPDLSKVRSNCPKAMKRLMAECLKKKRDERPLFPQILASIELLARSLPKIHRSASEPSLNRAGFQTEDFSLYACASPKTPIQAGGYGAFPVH
Sequence of Tyrosine-protein kinase Fgr (Homo sapiens) (P09769 2-529 limits assumed): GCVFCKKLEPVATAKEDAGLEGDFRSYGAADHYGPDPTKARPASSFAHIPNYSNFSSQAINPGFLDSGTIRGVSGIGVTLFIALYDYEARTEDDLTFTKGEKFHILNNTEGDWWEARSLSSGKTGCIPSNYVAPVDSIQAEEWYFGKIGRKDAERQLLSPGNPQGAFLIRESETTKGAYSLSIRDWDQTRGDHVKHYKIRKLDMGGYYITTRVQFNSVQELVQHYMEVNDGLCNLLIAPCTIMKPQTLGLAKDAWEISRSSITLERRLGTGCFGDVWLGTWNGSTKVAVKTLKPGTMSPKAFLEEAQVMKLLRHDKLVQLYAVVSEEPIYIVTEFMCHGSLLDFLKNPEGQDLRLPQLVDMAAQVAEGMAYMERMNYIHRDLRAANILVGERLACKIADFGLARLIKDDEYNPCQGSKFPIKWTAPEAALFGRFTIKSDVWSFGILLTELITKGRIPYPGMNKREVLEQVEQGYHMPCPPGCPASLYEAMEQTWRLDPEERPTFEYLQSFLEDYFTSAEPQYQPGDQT
Sequence of Serine/threonine-protein kinase B-raf (Homo sapiens), P15056 [V600E] (P15056 whole entry V600E): as the sequence (P15056 whole entry) above, with V600E counted along it
Sequence of Fibroblast growth factor receptor 4 (Homo sapiens) (P22455 22-802 limits assumed): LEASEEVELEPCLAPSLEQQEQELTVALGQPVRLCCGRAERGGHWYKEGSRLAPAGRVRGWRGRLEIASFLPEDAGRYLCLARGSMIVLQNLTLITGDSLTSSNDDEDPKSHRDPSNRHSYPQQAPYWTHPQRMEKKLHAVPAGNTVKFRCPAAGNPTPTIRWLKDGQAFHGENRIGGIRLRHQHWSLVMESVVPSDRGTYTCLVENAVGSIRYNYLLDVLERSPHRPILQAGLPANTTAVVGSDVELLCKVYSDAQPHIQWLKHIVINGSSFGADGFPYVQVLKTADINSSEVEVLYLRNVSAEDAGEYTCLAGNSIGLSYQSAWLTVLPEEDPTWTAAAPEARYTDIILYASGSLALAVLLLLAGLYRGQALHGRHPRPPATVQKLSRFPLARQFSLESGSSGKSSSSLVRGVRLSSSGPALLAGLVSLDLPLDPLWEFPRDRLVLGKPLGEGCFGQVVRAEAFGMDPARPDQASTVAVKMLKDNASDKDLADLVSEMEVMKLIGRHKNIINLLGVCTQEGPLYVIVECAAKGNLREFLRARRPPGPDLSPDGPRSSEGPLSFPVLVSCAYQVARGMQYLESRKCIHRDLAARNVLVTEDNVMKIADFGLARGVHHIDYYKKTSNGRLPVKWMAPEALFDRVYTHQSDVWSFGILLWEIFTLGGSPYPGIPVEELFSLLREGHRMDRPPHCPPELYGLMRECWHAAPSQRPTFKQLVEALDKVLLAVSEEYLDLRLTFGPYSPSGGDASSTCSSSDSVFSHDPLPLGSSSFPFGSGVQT
Sequence of Non-receptor tyrosine-protein kinase TYK2 (Homo sapiens) (P29597 whole entry): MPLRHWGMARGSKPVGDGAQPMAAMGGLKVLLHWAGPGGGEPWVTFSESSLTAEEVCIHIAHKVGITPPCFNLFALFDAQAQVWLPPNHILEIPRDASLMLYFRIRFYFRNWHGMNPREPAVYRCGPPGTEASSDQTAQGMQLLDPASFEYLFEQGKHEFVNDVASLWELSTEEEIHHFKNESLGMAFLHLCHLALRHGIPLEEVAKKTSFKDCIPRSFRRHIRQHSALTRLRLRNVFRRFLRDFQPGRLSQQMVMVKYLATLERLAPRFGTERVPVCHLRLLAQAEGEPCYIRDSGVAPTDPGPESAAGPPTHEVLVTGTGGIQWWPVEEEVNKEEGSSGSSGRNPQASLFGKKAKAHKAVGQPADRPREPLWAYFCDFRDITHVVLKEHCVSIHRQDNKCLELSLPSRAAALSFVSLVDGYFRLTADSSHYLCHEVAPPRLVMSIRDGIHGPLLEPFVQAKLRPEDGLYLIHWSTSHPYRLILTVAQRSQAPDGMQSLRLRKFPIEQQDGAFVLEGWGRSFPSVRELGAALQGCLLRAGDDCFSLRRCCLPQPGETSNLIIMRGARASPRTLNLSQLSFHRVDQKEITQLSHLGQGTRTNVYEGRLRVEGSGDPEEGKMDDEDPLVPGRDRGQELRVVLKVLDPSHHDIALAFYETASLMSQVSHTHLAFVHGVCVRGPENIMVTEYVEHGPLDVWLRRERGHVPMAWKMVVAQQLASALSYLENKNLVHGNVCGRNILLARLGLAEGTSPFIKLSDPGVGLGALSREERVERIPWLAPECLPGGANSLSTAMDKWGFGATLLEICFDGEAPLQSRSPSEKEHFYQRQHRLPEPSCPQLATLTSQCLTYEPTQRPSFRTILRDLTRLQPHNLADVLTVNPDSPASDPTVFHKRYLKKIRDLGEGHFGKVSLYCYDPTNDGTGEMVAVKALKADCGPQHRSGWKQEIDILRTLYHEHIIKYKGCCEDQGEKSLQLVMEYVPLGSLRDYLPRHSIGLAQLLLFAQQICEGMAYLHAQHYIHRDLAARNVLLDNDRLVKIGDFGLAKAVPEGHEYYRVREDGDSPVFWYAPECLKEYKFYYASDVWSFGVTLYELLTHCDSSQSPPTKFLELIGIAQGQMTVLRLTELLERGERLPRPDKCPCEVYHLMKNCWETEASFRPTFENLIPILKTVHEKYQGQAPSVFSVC

Row | SMILES | inhibition [1] | inhibition [2] | inhibition [3] | inhibition [4] | inhibition [5] | inhibition [6] | inhibition [7] | inhibition [8] | inhibition [9] | inhibition [10] | inhibition [11] | inhibition [12] | inhibition [13] | inhibition [14] | inhibition [15] | inhibition [16] | inhibition [17] | inhibition [18] | inhibition [19] | inhibition [20]
1 | CS(=O)(=O)Nc1ccc(-c2ccc3c(NC(=O)C4CC4)n[nH]c3c2)cc1 | 0.84% | 1.59% | 7.28% | 1.26% | 3.04% | -0.08% | 5.66% | 1.14% | -2.13% | 2.75% | 13.6% | -0.59% | 4.94% | 1.11% | 3.42% | 4.42% | 6.73% | 4.74% | 6.11% | 4.35%
2 | Nc1nonc1-c1nc2cnccc2n1C1CC1 | 0.52% and -2.65% | 1.63% and 3.54% | 4.78% and 2.49% | 2.44% and 2.46% | 7.3% and 7.59% | -0.66% and 0.33% | 4.5% and 3.82% | 2.73% and -0.79% | -1.02% and -1.56% | 1.66% and 1.58% | 4.53% and 2.7% | -0.59% and 1.1% | 1.1% and 2.73% | 0.56% and -1.17% | 3.98% and -1.48% | 5.09% and 3.82% | 9.07% and 5.15% | 4.37% and 3.69% | 8.28% and 5.87% | 6.05% and 2.66%
3 | Nc1ncnc2occ(-c3ccc(NC(=O)Nc4cc(C(F)(F)F)ccc4F)cc3)c12 | 16.7% and 10% | 3.04% and 0.42% | 24.4% and 11.4% | 37.5% and 26.9% | 84.5% and 74.3% | 65.9% and 59.9% | 89.1% and 89.5% | 18% and 5.3% | -7.38% and 0.28% | 5.11% and -0.01% | 35.9% and 19% | 6.63% and 1.99% | 32.5% and 23.6% | 1.41% and -6.7% | 3.15% and -0.06% | 2.87% and -2.08% | 7.26% and 0.64% | 2.85% and -0.81% | 11.3% and 5.32% | -9.78% and -3.09%
4 | CC1=C(C(=O)Nc2ccc3[nH]nc(C)c3c2)C(c2ccc(C(F)(F)F)cc2)CC(=O)N1 (stereo not given) | 2.06% | 1.2% | 3.75% | 1.04% | 5.46% | -0.53% | 3.38% | 0.37% | 37.5% | 2.07% | 2.61% | 2.7% | 11.8% | 0.65% | 2.13% | 6.25% | 38.8% | 5.77% | 37.9% | 3.79%
5 | COc1cc2c(cc1Nc1nc(Nc3cccc(F)c3C(N)=O)c3cc[nH]c3n1)N(C(=O)CN1CCN(C(C)C)CC1)CC2 | 1.15% | 0.5% | 0.3% | -1.2% | 1.09% | 1.14% | 0.93% | -4.8% | -1.21% | -0.96% | 0.01% | 1.54% | 1.04% | 2.59% | 3.22% | 2.3% | 7.9% | 2.2% | 4.6% | 0.97%
6 | O=C(O[C@H]1CN[C@H](C#Cc2cc3ncnc(Nc4ccc(OCc5cccc(F)c5)c(Cl)c4)c3s2)C1)N1CCOCC1 | -0.16% | 4.25% | 1.43% | 1.9% | -0.14% | 3.48% | 2.29% | -1.46% | -3.98% | 3.72% | 5.62% | 0.43% | 8.74% | 3.21% | 0.2% | 9.9% | 7.06% | 8.49% | 6.1% | 10.3%
7 | NS(=O)(=O)c1ccc(N/N=C2\C(=O)Nc3cccc(CCc4ccncc4)c32)cc1 | 1.66% | 4.48% | 10.8% | 5.3% | 12% | 64.3% | 79.3% | 50.7% | -1.59% | 0.03% | 2.17% | 4.12% | 11.4% | -0.82% | 13.7% | 1.54% | 1.46% | 3.22% | 2.2% | -0.07%
8 | CCCNc1cccc(-n2ncc3c(N/N=C/c4ccncc4)ncnc32)c1 | 3.38% | 18.9% | 52% | 2.98% | 19.7% | 4.53% | 17.6% | 7.74% | 4.3% | 5.05% | 42.8% | 43.1% | 82.8% | 2.44% | 3.95% | 0% | 1.5% | 0.21% | 2.86% | -0.1%
9 | CS(=O)(=O)CCNCc1ccc(-c2ccc3ncnc(Nc4ccc(OCc5ccccc5)cc4)c3c2)o1 | 0.38% | 5.33% | 20.1% | 2.38% | 2.68% | 2.34% | 6.62% | -1.19% | -2.79% | 3.45% | 4.25% | 9.54% | 42.1% | 0.98% | 2.51% | 4.6% | 6.13% | 3.8% | 3.33% | -0.67%
